# Source: publication PMC7819943, “Rice protein-binding microarrays: a tool to detect cis-acting elements near promoter regions in rice”
# The full ranking holds about 39,000 sequences; the median of “fluorescence intensity (a.u.)” is about 4,300, and the highest 2% start at about 39,000. Shown is part of a subset that was picked to be rich in the highest values.
# Target: T1, OsSMF1 (Oryza sativa, UniProt Q6ZLB0 1-436)
# T1 sequence: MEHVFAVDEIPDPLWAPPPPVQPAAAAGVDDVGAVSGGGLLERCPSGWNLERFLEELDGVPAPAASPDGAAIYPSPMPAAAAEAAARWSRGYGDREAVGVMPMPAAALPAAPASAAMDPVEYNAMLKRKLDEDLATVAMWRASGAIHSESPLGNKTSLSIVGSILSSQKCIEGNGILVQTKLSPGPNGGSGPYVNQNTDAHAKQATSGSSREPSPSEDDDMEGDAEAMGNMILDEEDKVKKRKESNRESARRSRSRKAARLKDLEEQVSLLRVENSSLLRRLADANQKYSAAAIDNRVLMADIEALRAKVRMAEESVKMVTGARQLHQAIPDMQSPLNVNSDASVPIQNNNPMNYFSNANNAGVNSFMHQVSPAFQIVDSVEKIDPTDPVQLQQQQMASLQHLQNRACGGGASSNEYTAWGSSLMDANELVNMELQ
# Test: protein-binding microarray (RPBM); PBS, 2% BSA, 51.3 ng/ul salmon testes DNA, 50 uM zinc acetate, 200 nM TF, 25 C, 1 h; high values mean tight binding
# Details: protein: recombinant; tags: N-terminal polyhistidine and DsRed monomer fusion (pET32a); chain copies: 2; label: CyDye5-dUTP incorporated in the synthesized complementary strand; 3' TTTTT single-stranded linker to array surface; dsDNA, one strand shown
# How it was run: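 Per-feature fluorescence intensity (arbitrary units), read on an Axon 4000B scanner, is the binding signal. Transcription factors carrying an N-terminal polyhistidine tag and DsRed fusion were expressed in E. coli BL21-CodonPlus and purified on Ni–NTA. A custom Agilent array, made double-stranded by primer extension with Cy5-dUTP and blocked with 2% BSA, was incubated with 200 nM protein in PBS, 2% BSA, salmon testes DNA and 50 µM zinc acetate at 25 °C for 1 h and then washed.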
row,Sequence,binding signal
1,ACGGATTCCTGTTAATAGAGTGTTTCCGTAATATGTGGCACGGAGTCACCTAGTGCAG,3820 fluorescence intensity (a.u.)
2,ATGTGATGCATGATGATTAGATATGCTTGCATGTTAATTTCGGAGTCACCTAGTGCAG,3160 fluorescence intensity (a.u.)
3,CATGTTCGTGCGCCGTCACTACAGGCACCTCGCTGTCAACCGGAGTCACCTAGTGCAG,40100 fluorescence intensity (a.u.)
4,TTCGTGGCGGCTCCTCCTGTGCCATGGCCGCCGATGGTGACGGAGTCACCTAGTGCAG,3320 fluorescence intensity (a.u.)
5,CCGGATGACATGATGACACCGCTACCCATTAAGTTTCGTCCGGAGTCACCTAGTGCAG,4050 fluorescence intensity (a.u.)
6,TGCAGCGCCCTCAGCGTTTTGCGCTGCCGTGGCCATCACGCGGAGTCACCTAGTGCAG,4300 fluorescence intensity (a.u.)
7,GAGCGCGAGCTGCTCTCCTCTCCTCCCGCCCCGCGTCGCCCGGAGTCACCTAGTGCAG,11500 fluorescence intensity (a.u.)
8,AACACGAAAATGAAAGGGAGGGGCTTTCCTTAGCGATTAACGGAGTCACCTAGTGCAG,3830 fluorescence intensity (a.u.)
9,GCATAGGAAGGTGACATGGCATATCCATGTGGCGATTTTGCGGAGTCACCTAGTGCAG,7280 fluorescence intensity (a.u.)
10,GGTGTCACGTAAGCGCCACGTCAGCGAACCGCCCTCCAAACGGAGTCACCTAGTGCAG,26600 fluorescence intensity (a.u.)
11,GCCGCTGCACCGCCCCAGCCTCCTCCTCCCCACCGATGCCCGGAGTCACCTAGTGCAG,3150 fluorescence intensity (a.u.)
12,TTAGTGAACGGTGCAACGCGTCAAGGACGAGTCAACGCGCCGGAGTCACCTAGTGCAG,4850 fluorescence intensity (a.u.)
13,TTCTCCCACCGCATCCTCTCTCCCCTTGAGTATTTACTTTCGGAGTCACCTAGTGCAG,3420 fluorescence intensity (a.u.)
14,TTCCCGGTCTCTTATTATCCATATCATAAGTAAATTAGTTCGGAGTCACCTAGTGCAG,7670 fluorescence intensity (a.u.)
15,AAGAGTCGGGTTGTGCTGACCCAAAAGCACGACAGCCCATCGGAGTCACCTAGTGCAG,3250 fluorescence intensity (a.u.)
16,CCTCCTGCTCAGAGGCAGTTCGGTGACGAGCGGGTTGGAGCGGAGTCACCTAGTGCAG,24400 fluorescence intensity (a.u.)
17,GTCCTCATCCTAGGTAAAATAACCACGTCATCTCACAGGTCGGAGTCACCTAGTGCAG,20700 fluorescence intensity (a.u.)
18,ACCTTGTACTTTTGTCTACATATGTGTCATTCTATCTTGGCGGAGTCACCTAGTGCAG,5120 fluorescence intensity (a.u.)
19,TGTGGTGTGTGTGTGGCTGAAACCGCGAGGCCGCCGCGAGCGGAGTCACCTAGTGCAG,3440 fluorescence intensity (a.u.)
20,ATCAACGTATCTAAACCGGATGGAAACACGTATCTAAACACGGAGTCACCTAGTGCAG,6180 fluorescence intensity (a.u.)
21,TTGGCTGGAGCATCGTCACTACTATTCGACACTAAGGTGTCGGAGTCACCTAGTGCAG,3240 fluorescence intensity (a.u.)
22,GGCAGCCATTCCCACCGCGCCACACGCGCCACACGCCCCGCGGAGTCACCTAGTGCAG,3240 fluorescence intensity (a.u.)

row,Sequence,binding signal
1,GCAACATAACCCATCCTAGATTGCTATATATTGGGACGAACGGAGTCACCTAGTGCAG,65500 fluorescence intensity (a.u.)
2,TACCTTACCTGTACGGCAGGCATGCATGTTACTCCAGTAGCGGAGTCACCTAGTGCAG,39800 fluorescence intensity (a.u.)
3,ATCAGCAAGAATGCGAGGGAGACGGCGGAGAGCTCGGGAACGGAGTCACCTAGTGCAG,43000 fluorescence intensity (a.u.)
4,TGATGCTACAATAAACATTTACTAATGACGGATTAATTAGCGGAGTCACCTAGTGCAG,3430 fluorescence intensity (a.u.)
5,GCCTAGCCAGGATCGCCGCCGGCGGCGCCGCCGAGTCACACGGAGTCACCTAGTGCAG,33100 fluorescence intensity (a.u.)
6,TGTGGAGTCCACGTGGGACTTAGCCGCCACATCAATAAAACGGAGTCACCTAGTGCAG,9160 fluorescence intensity (a.u.)
7,GAACGATGACGGCGCGATGGCCGCCGCCGTGGCGCGGACGCGGAGTCACCTAGTGCAG,3210 fluorescence intensity (a.u.)
8,TATTTTATATTAGTGTTCAAACGTTCGATGTGACATGTGTCGGAGTCACCTAGTGCAG,3930 fluorescence intensity (a.u.)
9,ACTCCCCTCCCCGCCACGTCGCCATTCTTCCCGCTCCTGACGGAGTCACCTAGTGCAG,11800 fluorescence intensity (a.u.)
10,CGACGTCGGCGAGGGAGGGCTTCCTGGGCACGTCGGCGAGCGGAGTCACCTAGTGCAG,3150 fluorescence intensity (a.u.)
11,AAACATAACAATATTTTCAACATAAAACAAATAATGTTATCGGAGTCACCTAGTGCAG,3530 fluorescence intensity (a.u.)
12,TGTACACGCGCAGGGCGGCCCTGGCGTTGCTGACGTGGCGCGGAGTCACCTAGTGCAG,42500 fluorescence intensity (a.u.)
13,TTTCAACAGATATTTTATTGTGACGTTGCAATTACTAAAACGGAGTCACCTAGTGCAG,4950 fluorescence intensity (a.u.)
14,CCAAAATTAGCTTCGGTCGGTACAAACACCAGAATTCAGCCGGAGTCACCTAGTGCAG,3220 fluorescence intensity (a.u.)
15,CTGTTATCTTTCAATAAACCAAGGGAATTTTAGTTTGTTCCGGAGTCACCTAGTGCAG,33200 fluorescence intensity (a.u.)
16,AGCTAAAATAAACTTTACCAAATTTTGGCAATGCCAAAATCGGAGTCACCTAGTGCAG,51800 fluorescence intensity (a.u.)
17,GGTAGCTGATACAGGTATGCAGACGAAAGATCACACCTATCGGAGTCACCTAGTGCAG,32500 fluorescence intensity (a.u.)
18,TCTCCCTCTACCTCGACGTCATCAACCTCTTCCTCTCCCTCGGAGTCACCTAGTGCAG,11000 fluorescence intensity (a.u.)
19,AGAGCAAGGCGCCGGTGGTGCTCATCAAGCCGTCGGCGACCGGAGTCACCTAGTGCAG,63100 fluorescence intensity (a.u.)
20,CTTCAGTCCTCGGCCCATTCTCCCTTCCTTTCAGCTGGCTCGGAGTCACCTAGTGCAG,45600 fluorescence intensity (a.u.)
21,ACTCTAAATTTAAACTTTTCACTCAATTGAAACTTTTCAACGGAGTCACCTAGTGCAG,24700 fluorescence intensity (a.u.)
